Some of the results follow. The source made the active and inactive calls.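 How the source made its calls: active means over 50% activation at some tested dose; inactive means under 50% activation at every tested dose.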
Assay: Hsp70 transcriptional activators, dose response, cell-based, HeLa, Hsp70 promoter luciferase, luminescence, triplicate (AID 1252)
Settings: HeLa hsp70.1pr-luc reporter; series mostly up to 99 µM

outcome, inactive:
COc1ccc(CS(=O)/C(Cl)=C(/Cl)C(=O)Nc2ccc(OC)nc2)cc1 (centres undefined)
COc1ccc(NC(=O)/C(Cl)=C(/Cl)S(=O)Cc2ccc(C)cc2)cn1 (centres undefined)
O=C(/C=C/Sc1ncn[nH]1)c1ccc(Cl)cc1
COCCn1c(C)cc(C(=O)CSc2nc3ccccc3c(=O)n2C(C)COC)c1C (centres undefined)

Reference: PubChem BioAssay AID1252 (The Scripps Research Institute Molecular Screening Center, 2008)
